Consider 24 compounds from PubChem BioAssay (NCATS).

Records with an inconclusive call do not appear. Calls of active or inactive are those of the source. The call rests on the fitted dose curve; in most records, active means well fitted cell-killing curve with a large enough effect; inconclusive means small, poorly fitted or top-dose-only effect, or effect the other way; inactive means no such curve, though single readings can be large or run the other way.
Potency means the concentration at half of the fitted maximal effect.

The test is described as follows: Quantitative High-Throughput drug screen in 47 multiple myeloma cell lines against the NCATS MIPE library collection: EJM_DSMZ cell viability assay (AID 1918926; further: nearly all actives have a fitted effect of over 30% in size). The following applies: EJM myeloma cell viability, CellTiter-Glo ATP, 48 h; series mostly up to 45.8 µM; viability, % of control: at the top concentration. From the text:
PI: Beverly A. Mock Ph.D.
Laboratory of Cancer Biology and Genetics,
Center for Cancer Research, National Cancer Institute,
National Institute of Health, Bethesda, Maryland
Drug resistance and disease progression are common in multiple myeloma (MM) patients, underscoring the need for new therapeutic combinations. […] We hypothesized that effective combinations would reduce MYC expression and enhance p16 activity. […] These preclinical data identify potentially useful drug combinations for evaluation in drug-resistant MM and reveal potential mechanisms of combined drug sensitivity.
Described herein is the primary MIPE qHTS used to cherrypick compounds. Validated compounds were then further tested for potential synergistic activiy.
[1] Peat TJ, Gaikwad SM, Dubois W, Gyabaah-Kessie N, Zhang S, Gorjifard S, Phyo Z, Andres M, Hughitt VK, Simpson RM, Miller MA, Girvin AT, Taylor A, Williams D, D'Antonio N, Zhang Y, Rajagopalan A, Flietner E, Wilson K, Zhang X, Shinn P, Klumpp-Thomas C, McKnight C, Itkin Z, Chen L, Kazandijian D, Zhang J, Michalowski AM, Simmons JK, Keats J, Thomas CJ, Mock BA. Drug combinations identified by high-throughput screening promote cell cycle transition and upregulate Smad pathways in myeloma. Cancer Lett. 2023 Aug 1;568:216284. doi: 10.1016/j.canlet.2023.216284. Epub 2023 Jun 24. PMID: 37356470; PMCID: PMC10408729.
SEQUENCE No. (e.g., 1, 2, 3, etc.); […] (e.g., Cells, Incubation, Reagent, etc.); VALUE and DESCRIPTION.
1; Cells; 5 uL; white, solid bottom 1536-well Greiner assay plate.
2; Compounds; 23 nL; Kalypsis pin tool (Wako USA) equipped with a 1536-well pin head to transfer to the assay plates.
3; Incubation; 48 hours; 37C incubation.
4; Reagent;5uL; CellTiter Glo (Promega).
5; Detector; 425V; Luminescence; Viewlux PerkinElmer.
NOTES (numbers refer to Sequence numbers above)
1. The cell-based screening methods employed in this study were like those previously published. Briefly, the corresponding myeloma cell lines were screened in 1,536-well plates with 500 cells, 5-uL per well for inhibition of cell viability (assessed by measuring ATP levels with CellTiterGlo).
2. NCATS MIPE 4.0 library of approved and investigational drugs were added using the Kalypsis pin tool. Wells treated with DMSO only for 100% viability and media only wells for 0% viability were used as controls.
3. The assay plates were covered and incubated for 48 hours in a 37C, 5% CO2 incubator with controlled humidity.
4. After 48 hours, CellTilter-GloTM luminescent substrate mix (Promega) reagent was added to the assay plate and plates we incubated for 5 min at room temperature.
5. Signal was measured as median relative luminescence units on a ViewLux (PerkinElmer) multiplate reader.
[1] Heske CM, Davis MI, Baumgart JT, Wilson K, Gormally MV, Chen L, Zhang X, Ceribelli M, Duveau DY, Guha R, Ferrer M, Arnaldez FI, Ji J, Tran HL, Zhang Y, Mendoza A, Helman LJ, Thomas CJ. Matrix Screen Identifies Synergistic Combination of PARP Inhibitors and Nicotinamide Phosphoribosyltransferase (NAMPT) Inhibitors in Ewing Sarcoma. Clin Cancer Res. 2017 Dec 1;23(23):7301-7311. doi: 10.1158/1078-0432.CCR-17-1121. Epub 2017 Sep 12. PMID: 28899971; PMCID: PMC6636827.
On the technique in general: In ATP-based viability assays light output follows the ATP content of the culture.
In the case of `Cc1cccc(C)c1NC(=O)CN1CCCC1=O`, the “viability, % of control” value was 113% (inactive).

As to `CN(C)CCN(C)CCc1ccc(Cl)c(Cl)c1`, the “viability, % of control” value was 114% (inactive).

With `CC1=C2C[C@@H]3[C@@H](CC=C4C[C@@H](O)CC[C@@]43C)[C@@H]2CC[C@]12O[C@H]1C[C@H](C)CN[C@H]1[C@H]2C`, the Potency is 8.33 µM (active).

As for `CNC(=O)N1N=C(c2ccc(N)cc2)c2cc3c(cc2CC1C)OCO3` (centres undefined), the Potency was 11.8 µM (active).

As for `CCCC(C)(COC(N)=O)COC(=O)NC(C)C` (centres undefined), the “viability, % of control” value was 110% (inactive).

Take `NCC1(CC(=O)O)CCCCC1`: the “viability, % of control” value is 111% (inactive).

For `CNCC(O)c1ccc(O)cc1` (centres undefined), the “viability, % of control” value was 94.5% (inactive).

Regarding `CN1CCN(C(=O)O[C@H]2c3nccnc3C(=O)N2c2ccc(Cl)cn2)CC1`, the “viability, % of control” value is 105% (inactive).

Turning to `COC[C@@H](NC(C)=O)C(=O)NCc1ccccc1`, the “viability, % of control” value is 136% (inactive).

Take `O=P1(NCCCl)OCCCN1CCCl` (centres undefined): the “viability, % of control” value is 69.3% (inactive).

As for `COc1ccc2c(c1OC)CN1CCc3cc4c(cc3C1C2)OCO4` (centres undefined), the Potency was 20.9 µM (active).

On to `COC1(CS(=O)c2ccccc2)CCN(CCc2c[nH]c3ccc(F)cc23)CC1` (centres undefined), for which the “viability, % of control” value is 81.9% (inactive).

On to `CNC(=O)c1ccc(N2C(=S)N(c3ccc(C#N)c(C(F)(F)F)c3)C(=O)C23CCC3)cc1F`, for which the Potency is 1.48 µM (active).

In the case of `N[C@@H](Cc1ccc(N(CCCl)CCCl)cc1)C(=O)O`, the Potency is 14.8 µM (active).

As to `O=C(O)C(=O)c1cn(Cc2ccccc2)c2ccc(-c3ccc(OC(F)(F)F)cc3)cc12`, the “viability, % of control” value was 90.9% (inactive).

For `COc1ccc(C(=O)c2c(C)n(CCN3CCOCC3)c3ccccc23)cc1`, the “viability, % of control” value is 113% (inactive).

Regarding `CN(C)[C@@H]1C(=O)C(C(N)=O)=C(O)[C@@]2(O)C(=O)C3=C(O)c4c(O)cccc4[C@@](C)(O)[C@H]3C[C@@H]12`, the “viability, % of control” value was 101% (inactive).

`C[C@@H]1O[C@@H](O[C@H]2C[C@@H](O)[C@]3(CO)[C@H]4[C@H](O)C[C@]5(C)[C@@H](C6=CC(=O)OC6)CC[C@]5(O)[C@@H]4CC[C@]3(O)C2)[C@H](O)[C@H](O)[C@H]1O`: the Potency was 0.0235 µM (active).

Consider `Cn1cc(C2=C(c3cn(C4CCN(Cc5ccccn5)CC4)c4ccccc34)C(=O)NC2=O)c2ccccc21`, for which the Potency was 11.8 µM (active).

Take `Cc1cc(SCc2sc(-c3ccc(C(F)(F)F)c(F)c3)nc2C)ccc1OCC(=O)O`: the “viability, % of control” value is 118% (inactive).

On to `C=C(C)[C@H]1Cc2c(ccc3c2O[C@@H]2COc4cc(OC)c(OC)cc4[C@@H]2C3=O)O1`, for which the Potency is 4.69 µM (active).

In the case of `CC(O)(CS(=O)(=O)c1ccc(F)cc1)C(=O)Nc1ccc(C#N)c(C(F)(F)F)c1` (centres undefined), the Potency is 0.187 µM (active).

As to `Fc1ccc(C(OCCN2CCN(CCCc3ccccc3)CC2)c2ccc(F)cc2)cc1`, the Potency is 13.2 µM (active).

With `C[C@@H]1[C@@H](CC(C[C@H]2O[C@@H]3O[C@]4(C)CC[C@@H]5[C@H](C)CC[C@@H]([C@H]2C)[C@@]35OO4)C[S+](=O)([O-])c2ccc(COC(=O)N(C)C)cc2)O[C@@H]2O[C@]3(C)CC[C@H]4[C@H](C)CC[C@@H]1[C@@]24OO3` (some centres undefined), the Potency is 0.187 µM (active).
